# Inconclusive results are not listed. Calls of active or inactive are those of the source. Rule for the calls: active = hit-call score of the fitted dose curve at least 0.9, where 1 is the maximum; inconclusive = response in the unintended direction; inactive = score below 0.9.
# Experiments:
# [1] = target: human Ephrin type-A Receptor 1 (EphA1), EPHA1 (gene 2041) (UniProt P21709); experiment: NVS_ENZ_hEphA1: NovaScreen (NVS) Enzymatic Assay for human Ephrin type-A Receptor 1 (EphA1) (AID 2283158);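 note: activity is signal loss versus DMSO meaning EphA1 kinase inhibition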
# In short: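 Fluorescent substrate conversion, resolved by mobility-shift separation, measured 1 hour post-dosing using recombinant enzyme; signal loss relative to DMSO baseline. Single-concentration duplicates at 25 uM preceded singleton concentration series topping at 50 uM.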
# [2] = target: Glycogen synthase kinase-3 beta (Homo sapiens) (UniProt P49841); experiment: NVS_ENZ_hGSK3b: NovaScreen (NVS) Enzymatic Assay for human Glycogen Synthase Kinase-3 beta (GSK3b) (AID 2283165)
# In short: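 Recombinant enzyme with specific fluorescent substrate, 1 h, product separated by electrophoretic mobility shift. Primary duplicate screen at 25 uM; actives (e.g. 30% inhibition) followed in singleton concentration-response to 50 uM. Signal loss fitted versus DMSO.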
# [3] = target: human Fibroblast Growth Factor Receptor 1 (FGFR1), FGFR1 (gene 2260) (UniProt P11362); experiment: NVS_ENZ_hFGFR1: NovaScreen (NVS) Enzymatic Assay for human Fibroblast Growth Factor Receptor 1 (FGFR1) (AID 2283159);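 for AC50: hits lower the signal so potencies describe inhibitors of the kinase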
# In short: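 Cell-free recombinant kinase with fluorescent substrate, product separated by electrophoretic mobility shift; read 1 hour after dosing, loss of signal relative to DMSO. Initial screen in duplicate at 25 uM, actives followed in concentration series.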
# [4] = target: Protein deacetylase HDAC6 (Homo sapiens) (UniProt Q9UBN7); experiment: NVS_ENZ_hHDAC6: NovaScreen (NVS) Enzymatic Assay for human Histone Deacetylase 6 (HDAC6) (AID 2283164)
# In short: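 Concentration-response runs up to 50 uM followed a duplicate 25 uM single-point screen. Deacetylase activity of recombinant human HDAC6 read by fluorescence after 1 h, with mobility-shift separation of substrate and product; DMSO as baseline.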
# [5] = target: human IkappaB Kinase alpha (IKKa), CHUK (gene 1147) (UniProt O15111); experiment: NVS_ENZ_hIKKa: NovaScreen (NVS) Enzymatic Assay for human IkappaB Kinase alpha (IKKa) (AID 2283167)
# In short: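 Compounds first run in duplicate at 25 uM, those meeting threshold (e.g. 30% inhibition) retested to maximum 50 uM. Enzyme activity of recombinant IKKa measured by fluorescence with electrophoretic mobility shift separation, 1 hour post-dosing, DMSO baseline.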
# [6] = target: human Insulin Receptor (InsR), INSR (gene 3643) (UniProt P06213); experiment: NVS_ENZ_hInsR: NovaScreen (NVS) Enzymatic Assay for human Insulin Receptor (InsR) (AID 2283168)
# In short: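 Cell-free enzyme assay read 1 h post-dose by fluorescence after substrate/product mobility-shift separation. Duplicate 25 uM primary screen, then singleton concentration-response up to 50 uM for compounds passing threshold; loss of signal vs DMSO.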
# [7] = target: human Janus Kinase 2 (Jak2), JAK2 (gene 3717) (UniProt O60674); experiment: NVS_ENZ_hJak2: NovaScreen (NVS) Enzymatic Assay for human Janus Kinase 2 (Jak2) (AID 2283169)
# In short: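 Single-point duplicate screen at 25 uM, with hits run in concentration series to a 50 uM top dose. Substrate-product separation by mobility shift with fluorescence detection, 1 h post-dosing; DMSO baseline.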
# [8] = target: human c-Jun N-terminal Kinases (JNK2), MAPK9 (gene 5601) (UniProt P45984); experiment: NVS_ENZ_hJNK2: NovaScreen (NVS) Enzymatic Assay for human c-Jun N-terminal Kinases (JNK2) (AID 2283171)
# In short: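 Chemicals first tested in duplicate at 25 uM, then in singleton concentration series up to 50 uM, against extracted JNK2 enzyme. Activity loss read by fluorescence with mobility-shift separation 1 h post-dose; DMSO baseline.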
# [9] = target: Mitogen-activated protein kinase 3 (Homo sapiens) (UniProt P27361); experiment: NVS_ENZ_hMAPK3: NovaScreen (NVS) Enzymatic Assay for human Mitogen-Activated Protein Kinase 3 (MAPK 3) (AID 2283177)
# In short: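 Chemicals were first tested in duplicate at 25 uM, with hits re-run as concentration series (max 50 uM). Recombinant enzyme activity, measured 1 h post-dose in a cell-free format, was read by fluorescence/mobility shift relative to DMSO.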
# [10] = target: human MAP Kinase-Activated Protein Kinase 2 (MAPKAPK2), MAPKAPK2 (gene 9261) (UniProt P49137); experiment: NVS_ENZ_hMAPKAPK2: NovaScreen (NVS) Enzymatic Assay for human MAP Kinase-Activated Protein Kinase 2 (MAPKAPK2) (AID 2283178)
# In short: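 Chemicals screened in duplicate at 25 uM, then to 50 uM top concentration in concentration-response, against recombinant human MAPKAPK2; substrate conversion read 1 hr post-dosing by fluorescence after electrophoretic mobility-shift separation, loss-of-signal relative to DMSO.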
# [11] = target: human MET Proto-Oncogene, Receptor Tyrosine Kinase (MET), MET (gene 4233) (UniProt P08581); experiment: NVS_ENZ_hMet: NovaScreen (NVS) Enzymatic Assay for human MET Proto-Oncogene, Receptor Tyrosine Kinase (MET) (AID 2283180)
# In short: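 Hits from a 25 uM duplicate screen were retested in concentration series up to 50 uM. Enzyme activity was measured by fluorescence after electrophoretic separation of product from substrate, 1 h after compound addition, relative to DMSO.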
# [12] = target: human Mitogen-Activated Protein Kinase 1 (MAPK 1), MAPK1 (gene 5594) (UniProt P28482); experiment: NVS_ENZ_hMAPK1: NovaScreen (NVS) Enzymatic Assay for human Mitogen-Activated Protein Kinase 1 (MAPK 1) (AID 2283175)
# In short: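 Cell-free recombinant human MAPK1 enzymatic assay, fluorescence/electrophoretic mobility shift read at 1 h; loss of signal vs DMSO. Primary screen in duplicate at 25 uM; actives (e.g. ≥30% inhibition) run as concentration-response up to 50 uM.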
# [13] = target: human Matrix Metalloproteinase-1 (MMP1), MMP1 (gene 4312) (UniProt P03956); experiment: NVS_ENZ_hMMP1: NovaScreen (NVS) Enzymatic Assay for human Matrix Metalloproteinase-1 (MMP1) (AID 2283181)
# In short: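 Cell-free fluorescent substrate assay of human MMP1, read after 1 h. A single 25 uM duplicate screen was followed by concentration series to a maximum of 50 uM for actives meeting threshold; inhibition analysed against DMSO baseline.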
# [14] = target: human Matrix Metalloproteinase-3 (MMP3), MMP3 (gene 4314) (UniProt P08254); experiment: NVS_ENZ_hMMP3: NovaScreen (NVS) Enzymatic Assay for human Matrix Metalloproteinase-3 (MMP3) (AID 2283185)
# In short: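 Fluorescent substrate turnover by recombinant MMP3 read after 1 h, signal loss scored against DMSO. Compounds first run in duplicate at 25 uM single dose, then actives confirmed by concentration series.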
# [15] = target: human Mitogen- and Stress-activated Protein Kinase-1 (Msk1), RPS6KA5 (gene 9252) (UniProt O75582); experiment: NVS_ENZ_hMsk1: NovaScreen (NVS) Enzymatic Assay for human Mitogen- and Stress-activated Protein Kinase-1 (Msk1) (AID 2283187)
# In short: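 Chemicals first run in duplicate at 25 uM, with actives followed up in singleton concentration series to 50 uM maximum. Enzyme activity came from substrate/product mobility-shift separation with fluorescence detection after 1 h incubation of the recombinant protein.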
# [16] = target: human FYN Proto-Oncogene, Src family Tyrosine Kinase (Fyn), FYN (gene 2534) (UniProt P06241); experiment: NVS_ENZ_hFyn: NovaScreen (NVS) Enzymatic Assay for human FYN Proto-Oncogene, Src family Tyrosine Kinase (Fyn) (AID 2283161)
# In short: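 Cell-free kinase activity read by fluorescence after mobility-shift separation of substrate and product, 1 h post-dose. Initial single concentration 25 uM in duplicate, then concentration-response follow-up; DMSO baseline.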
# [17] = target: human LYN Proto-Oncogene, Src family Tyrosine Kinase (LynA), LYN (gene 4067) (UniProt P07948); experiment: NVS_ENZ_hLynA: NovaScreen (NVS) Enzymatic Assay for human LYN Proto-Oncogene, Src family Tyrosine Kinase (LynA) (AID 2283173)
# In short: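 Recombinant kinase with fluorescent substrate; product separated from substrate by electrophoretic mobility shift and read 1 h after dosing. Duplicate screen at 25 uM, then concentration-response up to 50 uM; activity scored as signal loss against DMSO.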
# [18] = target: Histone deacetylase 3 (Homo sapiens) (UniProt O15379); experiment: NVS_ENZ_hHDAC3: NovaScreen (NVS) Enzymatic Assay for human Histone Deacetylase 3 (HDAC3) (AID 2283163)
# In short: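 Cell-free enzyme format: loss of fluorescent product after mobility-shift separation, 1 h incubation, recombinant human HDAC3. Single 25 uM duplicate screen first, then concentration series to a 50 uM top for hits; DMSO as baseline.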
# [19] = target: human Matrix Metalloproteinase-7 (MMP7), MMP7 (gene 4316) (UniProt P09237); experiment: NVS_ENZ_hMMP7: NovaScreen (NVS) Enzymatic Assay for human Matrix Metalloproteinase-7 (MMP7) (AID 2283183)
# In short: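 Compounds first tested at 25 uM in duplicate, then at up to 50 uM in concentration series if active. Protease activity measured by fluorescence intensity 1 h after dosing, with fitting relative to DMSO.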
# [20] = target: human Matrix Metalloproteinase-2 (MMP2), MMP2 (gene 4313) (UniProt P08253); experiment: NVS_ENZ_hMMP2: NovaScreen (NVS) Enzymatic Assay for human Matrix Metalloproteinase-2 (MMP2) (AID 2283184)
# In short: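 Compounds first screened in duplicate at a single 25 uM, with actives followed up in concentration series. Recombinant human MMP2 cleaves a fluorogenic substrate; fluorescence taken at 1 h, inhibition fitted relative to DMSO.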
# Chain of human c-Jun N-terminal Kinases (JNK2), MAPK9 (gene 5601) (P45984 whole entry, looked up): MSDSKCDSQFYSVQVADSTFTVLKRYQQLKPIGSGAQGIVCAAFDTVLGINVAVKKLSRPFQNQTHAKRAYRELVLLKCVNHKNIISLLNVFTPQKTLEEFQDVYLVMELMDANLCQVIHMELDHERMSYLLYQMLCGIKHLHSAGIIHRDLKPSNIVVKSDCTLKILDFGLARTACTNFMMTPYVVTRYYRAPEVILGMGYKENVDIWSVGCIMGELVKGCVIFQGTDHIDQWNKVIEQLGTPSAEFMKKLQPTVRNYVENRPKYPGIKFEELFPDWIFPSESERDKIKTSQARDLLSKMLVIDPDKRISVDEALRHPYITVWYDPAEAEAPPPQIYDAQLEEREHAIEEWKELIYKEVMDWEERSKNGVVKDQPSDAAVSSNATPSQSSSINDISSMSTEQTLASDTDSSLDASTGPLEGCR
# Chain of human Mitogen- and Stress-activated Protein Kinase-1 (Msk1), RPS6KA5 (gene 9252) (O75582 whole entry, looked up): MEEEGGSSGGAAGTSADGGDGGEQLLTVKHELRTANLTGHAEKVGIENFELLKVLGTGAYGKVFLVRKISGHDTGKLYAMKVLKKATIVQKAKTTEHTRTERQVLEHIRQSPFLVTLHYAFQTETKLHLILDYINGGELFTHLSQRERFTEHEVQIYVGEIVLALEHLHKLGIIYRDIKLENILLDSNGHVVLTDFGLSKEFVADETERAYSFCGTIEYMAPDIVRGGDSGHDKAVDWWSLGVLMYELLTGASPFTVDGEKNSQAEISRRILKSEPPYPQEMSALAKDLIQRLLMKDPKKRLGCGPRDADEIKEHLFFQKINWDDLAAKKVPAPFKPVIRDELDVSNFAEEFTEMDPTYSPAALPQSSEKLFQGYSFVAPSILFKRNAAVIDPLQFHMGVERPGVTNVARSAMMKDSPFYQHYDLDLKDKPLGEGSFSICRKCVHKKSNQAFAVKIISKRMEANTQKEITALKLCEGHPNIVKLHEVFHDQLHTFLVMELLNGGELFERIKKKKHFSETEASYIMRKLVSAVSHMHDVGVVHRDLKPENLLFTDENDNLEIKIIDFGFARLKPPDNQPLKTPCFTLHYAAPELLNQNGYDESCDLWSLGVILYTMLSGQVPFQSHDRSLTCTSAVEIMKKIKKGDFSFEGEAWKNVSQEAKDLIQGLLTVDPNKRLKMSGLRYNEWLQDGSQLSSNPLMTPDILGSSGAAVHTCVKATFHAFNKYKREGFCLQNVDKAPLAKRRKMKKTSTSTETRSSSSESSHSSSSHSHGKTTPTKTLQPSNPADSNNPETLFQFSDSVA
# Chain of human MET Proto-Oncogene, Receptor Tyrosine Kinase (MET), MET (gene 4233) (P08581 whole entry, looked up): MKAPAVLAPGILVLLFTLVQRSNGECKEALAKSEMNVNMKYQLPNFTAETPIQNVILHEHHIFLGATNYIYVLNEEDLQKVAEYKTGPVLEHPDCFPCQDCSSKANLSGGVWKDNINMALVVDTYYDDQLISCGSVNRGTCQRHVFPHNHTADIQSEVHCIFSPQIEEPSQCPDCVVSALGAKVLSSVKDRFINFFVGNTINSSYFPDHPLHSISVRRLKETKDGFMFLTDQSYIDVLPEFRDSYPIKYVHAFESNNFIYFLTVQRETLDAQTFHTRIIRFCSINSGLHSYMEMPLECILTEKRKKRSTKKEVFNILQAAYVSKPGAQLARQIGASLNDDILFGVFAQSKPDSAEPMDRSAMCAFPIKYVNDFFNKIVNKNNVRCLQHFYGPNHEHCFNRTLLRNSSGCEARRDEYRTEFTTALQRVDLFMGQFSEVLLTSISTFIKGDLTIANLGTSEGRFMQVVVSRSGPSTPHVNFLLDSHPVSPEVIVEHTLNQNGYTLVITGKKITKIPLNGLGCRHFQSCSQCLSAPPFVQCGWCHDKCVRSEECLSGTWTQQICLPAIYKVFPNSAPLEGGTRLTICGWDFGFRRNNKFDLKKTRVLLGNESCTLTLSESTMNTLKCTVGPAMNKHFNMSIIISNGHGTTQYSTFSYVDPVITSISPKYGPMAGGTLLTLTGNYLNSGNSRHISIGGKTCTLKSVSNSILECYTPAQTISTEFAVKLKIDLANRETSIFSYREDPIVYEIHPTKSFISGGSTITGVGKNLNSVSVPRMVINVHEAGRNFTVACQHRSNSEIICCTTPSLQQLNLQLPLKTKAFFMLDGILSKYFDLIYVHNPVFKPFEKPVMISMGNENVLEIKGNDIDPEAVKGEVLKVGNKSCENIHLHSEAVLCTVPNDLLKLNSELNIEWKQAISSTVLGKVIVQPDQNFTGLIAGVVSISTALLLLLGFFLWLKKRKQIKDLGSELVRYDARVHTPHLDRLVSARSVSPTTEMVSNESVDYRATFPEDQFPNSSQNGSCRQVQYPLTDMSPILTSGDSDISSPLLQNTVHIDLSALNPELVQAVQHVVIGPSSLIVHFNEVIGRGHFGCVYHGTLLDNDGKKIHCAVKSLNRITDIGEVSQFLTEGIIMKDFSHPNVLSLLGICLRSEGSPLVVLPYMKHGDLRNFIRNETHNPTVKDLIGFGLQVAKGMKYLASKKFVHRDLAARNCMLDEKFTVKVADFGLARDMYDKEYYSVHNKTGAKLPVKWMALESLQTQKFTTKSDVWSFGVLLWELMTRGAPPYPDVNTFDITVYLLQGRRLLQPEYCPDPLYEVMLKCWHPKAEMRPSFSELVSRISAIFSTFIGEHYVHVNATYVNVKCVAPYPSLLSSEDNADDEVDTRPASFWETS
# Chain of Protein deacetylase HDAC6 (Homo sapiens) (Q9UBN7 whole entry, looked up): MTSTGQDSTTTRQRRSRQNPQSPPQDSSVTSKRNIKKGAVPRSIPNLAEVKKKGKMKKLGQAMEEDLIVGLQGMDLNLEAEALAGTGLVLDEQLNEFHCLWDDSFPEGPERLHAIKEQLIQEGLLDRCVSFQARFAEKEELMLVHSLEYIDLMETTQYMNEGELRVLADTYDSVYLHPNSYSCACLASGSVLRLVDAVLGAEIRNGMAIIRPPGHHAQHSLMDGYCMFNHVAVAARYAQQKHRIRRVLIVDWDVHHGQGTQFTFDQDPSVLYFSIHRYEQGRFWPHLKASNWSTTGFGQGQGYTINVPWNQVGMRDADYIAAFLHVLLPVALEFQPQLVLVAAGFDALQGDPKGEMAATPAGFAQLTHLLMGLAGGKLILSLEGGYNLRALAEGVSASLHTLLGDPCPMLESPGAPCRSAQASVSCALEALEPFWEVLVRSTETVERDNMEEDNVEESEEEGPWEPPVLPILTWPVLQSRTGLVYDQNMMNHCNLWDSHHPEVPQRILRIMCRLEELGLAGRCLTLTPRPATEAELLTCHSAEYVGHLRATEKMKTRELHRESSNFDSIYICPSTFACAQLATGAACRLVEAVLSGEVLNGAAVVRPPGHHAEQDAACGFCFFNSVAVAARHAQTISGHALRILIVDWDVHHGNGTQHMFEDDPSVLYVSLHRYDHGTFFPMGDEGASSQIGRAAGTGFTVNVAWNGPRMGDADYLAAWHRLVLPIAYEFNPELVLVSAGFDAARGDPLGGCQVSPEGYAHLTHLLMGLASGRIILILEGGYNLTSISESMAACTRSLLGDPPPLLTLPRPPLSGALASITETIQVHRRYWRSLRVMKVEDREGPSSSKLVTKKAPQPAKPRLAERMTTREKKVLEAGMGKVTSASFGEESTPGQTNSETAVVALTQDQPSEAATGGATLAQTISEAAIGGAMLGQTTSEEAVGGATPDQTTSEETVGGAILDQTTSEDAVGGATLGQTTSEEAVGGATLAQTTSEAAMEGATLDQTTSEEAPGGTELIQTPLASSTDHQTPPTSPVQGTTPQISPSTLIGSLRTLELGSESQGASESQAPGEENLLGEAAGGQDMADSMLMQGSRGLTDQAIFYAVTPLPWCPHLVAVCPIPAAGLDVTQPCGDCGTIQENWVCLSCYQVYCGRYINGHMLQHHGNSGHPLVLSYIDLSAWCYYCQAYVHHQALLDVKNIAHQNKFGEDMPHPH
# Chain of Glycogen synthase kinase-3 beta (Homo sapiens) (P49841 whole entry, looked up): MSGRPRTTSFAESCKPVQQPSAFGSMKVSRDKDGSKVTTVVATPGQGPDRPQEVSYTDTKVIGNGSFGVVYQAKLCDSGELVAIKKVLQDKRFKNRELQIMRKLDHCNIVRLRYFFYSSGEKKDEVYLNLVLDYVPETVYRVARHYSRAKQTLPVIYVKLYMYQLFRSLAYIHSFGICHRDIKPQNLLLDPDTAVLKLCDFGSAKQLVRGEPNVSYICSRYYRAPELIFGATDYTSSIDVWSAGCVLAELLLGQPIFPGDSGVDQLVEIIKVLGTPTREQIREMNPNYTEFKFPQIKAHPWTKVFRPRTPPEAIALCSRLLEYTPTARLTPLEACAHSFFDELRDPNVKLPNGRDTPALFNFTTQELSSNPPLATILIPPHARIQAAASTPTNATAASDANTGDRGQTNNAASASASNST
# Chain of human IkappaB Kinase alpha (IKKa), CHUK (gene 1147) (O15111 whole entry, looked up): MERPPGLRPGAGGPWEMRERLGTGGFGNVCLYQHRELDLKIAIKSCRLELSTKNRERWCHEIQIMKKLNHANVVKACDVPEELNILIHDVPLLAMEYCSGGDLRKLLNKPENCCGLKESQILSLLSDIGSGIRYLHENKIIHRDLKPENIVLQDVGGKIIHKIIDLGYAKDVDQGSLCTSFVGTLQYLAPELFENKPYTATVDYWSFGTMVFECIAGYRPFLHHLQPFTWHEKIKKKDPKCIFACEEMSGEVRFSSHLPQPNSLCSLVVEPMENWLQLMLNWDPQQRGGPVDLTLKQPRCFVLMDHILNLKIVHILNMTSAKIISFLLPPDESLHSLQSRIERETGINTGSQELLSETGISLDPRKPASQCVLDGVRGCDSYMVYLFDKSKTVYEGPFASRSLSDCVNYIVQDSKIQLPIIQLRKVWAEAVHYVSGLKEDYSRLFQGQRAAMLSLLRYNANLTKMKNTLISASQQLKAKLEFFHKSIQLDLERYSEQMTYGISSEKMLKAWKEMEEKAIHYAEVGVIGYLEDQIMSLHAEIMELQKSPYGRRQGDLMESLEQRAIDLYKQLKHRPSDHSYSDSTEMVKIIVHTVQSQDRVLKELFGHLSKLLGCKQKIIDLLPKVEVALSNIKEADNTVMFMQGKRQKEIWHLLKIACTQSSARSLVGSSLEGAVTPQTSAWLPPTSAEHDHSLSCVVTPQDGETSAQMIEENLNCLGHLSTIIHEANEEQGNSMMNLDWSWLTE
compound,measurement,setting,value
O=c1oc2ccccc2c(O)c1C(CC(O)c1ccc(-c2ccc(Br)cc2)cc1)c1ccccc1 (stereo not drawn),outcome,[1],inactive
CCOC(=O)CCN(SN(C)C(=O)Oc1cccc2c1OC(C)(C)C2)C(C)C,AC50,[1],4.87 µM (active)
Clc1cccc(Cl)c1,outcome,[2],inactive
CC(C)(C)c1ccccc1O,outcome,[2],inactive
O=C(Cl)OCCOCCOC(=O)Cl,AC50,[1],6.6 µM (active)
C=C(C)C(=O)OCC(CC)CCCC (stereo not drawn),outcome,[1],inactive
N#Cc1cccnc1,outcome,[1],inactive
same,outcome,[3],inactive
same,outcome,[4],inactive
same,outcome,[2],inactive
same,outcome,[5],inactive
same,outcome,[6],inactive
same,outcome,[7],inactive
same,outcome,[8],inactive
same,outcome,[9],inactive
same,outcome,[10],inactive
same,outcome,[11],inactive
Cc1cc(C)cc(C)c1,outcome,[6],inactive
O=C(O)CC(O)(CC(=O)O)C(=O)O,outcome,[12],inactive
CCOP(=O)(OCC)OC(=CCl)c1ccc(Cl)cc1Cl,outcome,[1],inactive
O=S(=O)(c1ccc(Cl)cc1)c1cc(Cl)c(Cl)cc1Cl,outcome,[1],inactive
Nc1ccc(N)cc1,outcome,[1],inactive
c1ccc(-c2cccc(-c3ccccc3)c2)cc1,AC50,[1],2.51 µM (active)
CC1CC(=O)O1 (stereo not drawn),outcome,[1],inactive
ClCCCCl,AC50,[1],10.5 µM (active)
CCCCCCCCCCCCc1cccc(S(=O)(=O)O)c1,AC50,[1],32.9 µM (active)
same,AC50,[3],11.4 µM (active)
same,AC50,[4],13.7 µM (active)
same,AC50,[2],25.3 µM (active)
same,AC50,[5],40.9 µM (active)
same,AC50,[10],34.3 µM (active)
same,AC50,[11],17.8 µM (active)
same,AC50,[13],9.41 µM (active)
same,AC50,[14],12.9 µM (active)
same,AC50,[15],25.2 µM (active)
CC(C)[N+](=O)[O-],outcome,[1],inactive
O=C(N[C@H]1CN2CCC1CC2)c1ccc2c(c1)OCCO2,outcome,[1],inactive
same,outcome,[3],inactive
same,outcome,[16],inactive
same,outcome,[8],inactive
same,outcome,[17],inactive
same,outcome,[12],inactive
same,outcome,[9],inactive
same,outcome,[10],inactive
same,outcome,[11],inactive
O=C(O)C1(c2ccc3c(c2)OC[C@H](Cc2ccc(-c4ccccc4)cc2)[C@H]3O)CCCC1,outcome,[3],inactive
CNC(=O)CSP(=O)(OC)OC,outcome,[1],inactive
CC(C)(C#N)N=NC(C)(C)C#N,outcome,[1],inactive
Nc1c(Oc2ccccc2)cc(O)c2c1C(=O)c1ccccc1C2=O,outcome,[1],inactive
CC(C)O.CC(C)O.OCCN(CCO)CCO.OCCN(CCO)CCO.[Ti],outcome,[1],inactive
same,AC50,[3],1.9 µM (active)
same,AC50,[16],0.0034 µM (active)
same,AC50,[2],0.00229 µM (active)
same,outcome,[8],inactive
same,AC50,[9],0.00287 µM (active)
same,AC50,[10],0.00624 µM (active)
same,AC50,[11],25 µM (active)
same,AC50,[15],0.109 µM (active)
Oc1cc(Cl)c(Cl)cc1Cl,outcome,[18],inactive
same,outcome,[2],inactive
O=C1c2ccccc2C(=O)C1C(=O)C(c1ccccc1)c1ccc(Cl)cc1 (stereo not drawn),outcome,[9],inactive
COc1ccccc1N,outcome,[1],inactive
same,outcome,[10],inactive
O=[N+]([O-])c1ccc(Nc2ccccc2)cc1,outcome,[1],inactive
COc1nn(C(=O)NS(=O)(=O)c2ccccc2OC(F)(F)F)c(=O)n1C,outcome,[3],inactive
same,outcome,[9],inactive
same,outcome,[19],inactive
CCCCCCCCCCCCOS(=O)(=O)O,AC50,[3],13.9 µM (active)
same,outcome,[4],inactive
same,AC50,[12],37.3 µM (active)
same,AC50,[11],25.4 µM (active)
same,AC50,[13],7.91 µM (active)
CCCCC(CC)COC(=O)Cl (stereo not drawn),outcome,[1],inactive
CN(C)C(=S)S,outcome,[7],inactive
c1ccc2sc(SNC3CCCCC3)nc2c1,AC50,[1],13.9 µM (active)
OC[P+](CO)(CO)CO,outcome,[1],inactive
OCCN(CCO)CCO,outcome,[17],inactive
Clc1cccc(Cl)c1Cl,outcome,[1],inactive
same,outcome,[3],inactive
same,outcome,[5],inactive
same,outcome,[11],inactive
same,AC50,[20],11.5 µM (active)
same,outcome,[15],inactive

# Source: PubChem BioAssay (EPA / NIEHS)
